Here are results for twelve compounds from PubChem BioAssay (Tox21).

Assay [1] is described as follows: Human pregnane X receptor (PXR) small molecule agonists, qHTS cell viability counter screen (AID 1346977). Further: nearly all actives have a fitted effect of over 50% in size. Further: potency means the concentration at half of the fitted maximal effect. The method, boiled down: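 Same-well viability read: CellTiter-Fluor added after 23 hr compound exposure, fluorescence measured 1 hr later. Cells were PXR-Luc HepG2 seeded at 2,000/well in 5% charcoal-stripped FBS medium, rested 5 hr before dosing at 37 C.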

The nature of assay [2]: Caspase-3/7 induction in HepG2 cells by small molecules, qHTS assay (AID 1346978). Further: nearly all actives have a fitted effect of over 15% in size. The method, boiled down: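 Caspase-3/7 induction was measured by Caspase-Glo 3/7 luminescence (30 min, room temperature) after a 17 hr compound exposure of wild-type HepG2 cells seeded at 2,000 per well and pre-incubated 5 hr.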
Background: Quantitative high-throughput screening tests each substance at several concentrations.

Assay [3] is described as follows: Caspase-3/7 induction in CHO-K1 cells by small molecules, qHTS cell viability counter screen (AID 1346979). Further: nearly all actives have a fitted effect of over 35% in size. Further: potency means the concentration at half of the fitted maximal effect. The method, boiled down: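 Cytotoxicity counter screen: CellTiter-Fluor added to compound-treated wild-type CHO-K1 cells at 16 h (37C, 5% CO2), fluorescence measured 1 h later; same wells as caspase-3/7 measurement.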
Assay [4] in a line: Caspase-3/7 induction in CHO-K1 cells by small molecules, qHTS assay (AID 1346980). Further: nearly all actives have a fitted effect of over 15% in size. The method in brief: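 Luminescent Caspase-Glo 3/7 read (30min, room temperature) quantified apoptosis induction. Cells were wild-type CHO-K1, treated with compound for 17hr at 37 C and 5% CO2.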
The nature of assay [5]: Caspase-3/7 induction in HepG2 cells by small molecules, qHTS cell viability counter screen (AID 1346981). Further: series mostly up to about 92 µM; nearly all actives have a fitted effect of over 30% in size. The method, boiled down:
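Counter screen for cytotoxicity: HepG2 exposed 16 hr to compounds, then CellTiter-Fluor viability signal (fluorescence, 1 hr reagent incubation).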

Assay [6] deals with Cytochrome P450 2D6 (Homo sapiens) (UniProt P10635). The assay can be described thus: Cytochrome P450 Family 2 Subfamily D Member 6 (CYP2D6) small molecule antagonists: luciferase reporter qHTS assay (AID 1671196). Further: series mostly up to about 120 µM; nearly all actives have a fitted effect of over 50% in size. The method, boiled down: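 Inhibition of CYP2D6 was gauged by loss of luminescence, since light produced tracks the luciferin generated from a proluciferin substrate. A 10 min room-temperature preincubation preceded 1 h NADPH-supported turnover.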
For orientation: Reporter assays use an easily measured gene product as a stand-in for the process of interest.

For assay [7], the target named is Cytochrome P450 2C19 (Homo sapiens) (UniProt P33261). Nature of the assay: Cytochrome P450 Family 2 Subfamily C Member 19 (CYP2C19) small molecule antagonists: luciferase reporter qHTS assay (AID 1671197). Further: nearly all actives have a fitted effect of over 65% in size. Further: potency means the concentration at half of the fitted maximal effect. The method in brief: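 Relative luminescence units recorded 20 min after the detection reagent stopped a 1 h, 37C CYP2C19 reaction on proluciferin substrate, which was started by NADPH regeneration following 10 min room-temperature compound preincubation; ketoconazole positive control.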

The target of assay [8] is Cytochrome P450 2C9 (Homo sapiens) (UniProt P11712). The assay can be described thus: Cytochrome P450 Family 2 Subfamily C Member 9 (CYP2C9) small molecule antagonists: luciferase reporter qHTS assay (AID 1671198). Further: nearly all actives have a fitted effect of over 50% in size. Further: potency means the concentration at half of the fitted maximal effect. The method in brief: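 Enzyme-substrate mix preincubated with compound 10 min at room temperature; reaction started with NADPH regeneration solution, 1 h 37C. Luminescent luciferin product read after 20 min detection reagent.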

Assay [9] has as its target Cytochrome P450 1A2 (Homo sapiens) (UniProt P05177). Nature of the assay: Cytochrome P450 Family 1 Subfamily A Member 2 (CYP1A2) small molecule antagonists: luciferase reporter qHTS assay (AID 1671199). Further: nearly all actives have a fitted effect of over 50% in size. Further: potency means the concentration at half of the fitted maximal effect. The method, boiled down:
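Signal from luciferin formed by CYP1A2 from a proluciferin substrate is read as luminescence, expressed in relative luminescence units. Compounds sit with enzyme 10 min, NADPH-driven reaction runs 1 h, all at room temperature.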

Assay [10] has as its target Voltage-gated inwardly rectifying potassium channel KCNH2 (Homo sapiens) (UniProt Q12809). Nature of the assay: Human Ether-a-go-go-Related Gene (hERG) channel small molecule antagonists: fluorescence cell-based qHTS assay (AID 1671200). The method, boiled down: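 Thallium flux as potassium surrogate: FluxOR II dye loaded 1 h at room temperature into hERG-expressing U2OS cells, then stimulus buffer added after 10 min. Kinetic 480 nm excitation/540 nm emission read, 2 min.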

The target in assay [11] is Nuclear receptor subfamily 1 group I member 2 (Homo sapiens) (UniProt O75469). The assay can be described thus: Human pregnane X receptor (PXR) small molecule agonists, qHTS assay (AID 1346982). Further: nearly all actives have a fitted effect of over 35% in size. Further: potency means the concentration at half of the fitted maximal effect. The method, boiled down: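 Luminescence (ONE-Glo, 30 min RT) after 24 hr compound exposure of PXR-Luc HepG2 cells; cells rested 5 hr post-plating in 5% charcoal-stripped FBS medium.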

For assay [12], the target named is Cytochrome P450 3A4 (Homo sapiens) (UniProt P08684). Nature of the assay: Cytochrome P450 Family 3 Subfamily A Member 4 (CYP3A4) small molecule antagonists: luciferase reporter qHTS assay (AID 1671201). Further: nearly all actives have a fitted effect of over 50% in size. Further: potency means the concentration at half of the fitted maximal effect. The method, boiled down:
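Recombinant human CYP3A4 converts a proluciferin substrate to luciferin over 1 h at room temperature after NADPH regeneration solution is added (compound preincubated 10 min); detection reagent stops reaction, luminescence read 20 min later as relative units.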

The target of assay [13] is Nuclear receptor subfamily 1 group I member 2 (Rattus norvegicus) (UniProt Q9R1A7). Nature of the assay: Rat pregnane X receptor (rPXR) activation by small molecules, qHTS assay (AID 1346983). Further: nearly all actives have a fitted effect of over 20% in size. As to conditions: rPXR luciferase reporter cells, One-Glo luminescence, 24 h; max activation: active compounds read high. The method in brief:
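Luminescent readout (One-Glo luciferase, 30 min room temperature) followed 24 hr compound treatment at 37 C of rPXR cells plated 2,000 per well and preincubated 5hr; qHTS format with compounds delivered in DMSO.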

Assay [14] addresses Nuclear receptor subfamily 1 group I member 2 (Homo sapiens) (UniProt O75469). The assay can be described thus: CYP3A4 induction through human pregnane X receptor (PXR) by small molecules, qHTS assay (AID 1346984). Further: nearly all actives have a fitted effect of over 40% in size. The method in brief:
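DPX-2 reporter cells; 24h cpd, 37C; Luciferin-IPA 3uM final x3h; One-Glo 30 min RT; lumi read.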

Values without a mark were called inactive. Records with an inconclusive call do not appear. The source made the active and inactive calls. The call rests on the fitted dose curve; in most records, active means well fitted curve in the direction sought with a large enough effect in the repeat runs; inconclusive means weak or mixed curves; inactive means no such curve, though single readings can be large; an effect the other way counts as inactive or inconclusive.
On the % scale 0 is the no-effect control and ±100 the full control effect.

Chain of Cytochrome P450 2D6 (Homo sapiens) (P10635 whole entry, looked up): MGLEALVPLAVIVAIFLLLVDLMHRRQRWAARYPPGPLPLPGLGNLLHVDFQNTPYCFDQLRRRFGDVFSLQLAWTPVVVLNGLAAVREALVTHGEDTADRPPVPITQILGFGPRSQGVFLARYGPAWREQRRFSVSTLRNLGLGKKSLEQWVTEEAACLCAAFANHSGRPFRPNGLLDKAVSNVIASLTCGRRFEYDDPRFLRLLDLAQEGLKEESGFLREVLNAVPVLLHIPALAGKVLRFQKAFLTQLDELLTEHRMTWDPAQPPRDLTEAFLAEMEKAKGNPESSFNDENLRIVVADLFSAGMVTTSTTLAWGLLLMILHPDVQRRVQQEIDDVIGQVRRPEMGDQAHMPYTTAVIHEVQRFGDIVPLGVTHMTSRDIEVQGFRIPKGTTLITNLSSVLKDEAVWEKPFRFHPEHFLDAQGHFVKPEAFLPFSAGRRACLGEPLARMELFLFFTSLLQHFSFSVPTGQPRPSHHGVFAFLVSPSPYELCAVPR
Chain of Cytochrome P450 1A2 (Homo sapiens) (P05177 whole entry, looked up): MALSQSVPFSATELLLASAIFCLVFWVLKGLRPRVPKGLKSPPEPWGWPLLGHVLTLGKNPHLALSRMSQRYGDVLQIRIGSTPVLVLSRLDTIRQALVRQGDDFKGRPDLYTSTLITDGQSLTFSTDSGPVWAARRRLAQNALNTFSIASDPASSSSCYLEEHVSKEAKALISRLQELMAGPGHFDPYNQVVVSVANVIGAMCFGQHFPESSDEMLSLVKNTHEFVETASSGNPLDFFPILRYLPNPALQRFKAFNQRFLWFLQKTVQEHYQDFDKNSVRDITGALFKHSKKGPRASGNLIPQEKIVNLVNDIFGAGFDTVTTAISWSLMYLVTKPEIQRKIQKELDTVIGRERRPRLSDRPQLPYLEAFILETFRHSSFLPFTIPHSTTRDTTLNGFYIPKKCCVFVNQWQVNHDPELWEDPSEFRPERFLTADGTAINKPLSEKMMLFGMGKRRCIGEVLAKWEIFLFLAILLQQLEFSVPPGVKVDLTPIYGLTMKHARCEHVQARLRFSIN
Chain of Nuclear receptor subfamily 1 group I member 2 (Homo sapiens) (O75469 whole entry, looked up): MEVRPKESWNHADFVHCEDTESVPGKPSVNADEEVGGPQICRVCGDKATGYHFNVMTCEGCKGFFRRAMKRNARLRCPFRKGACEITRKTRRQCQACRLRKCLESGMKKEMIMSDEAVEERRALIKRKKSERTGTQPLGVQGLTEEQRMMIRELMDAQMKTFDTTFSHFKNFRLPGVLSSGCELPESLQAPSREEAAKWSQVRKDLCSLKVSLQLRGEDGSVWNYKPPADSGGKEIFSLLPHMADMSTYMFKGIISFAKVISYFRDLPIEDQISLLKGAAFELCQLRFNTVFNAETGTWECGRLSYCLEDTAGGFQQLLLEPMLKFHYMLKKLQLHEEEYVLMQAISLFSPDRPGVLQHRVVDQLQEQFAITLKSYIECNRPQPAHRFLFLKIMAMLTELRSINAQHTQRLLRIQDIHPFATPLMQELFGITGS
Chain of Cytochrome P450 3A4 (Homo sapiens) (P08684 whole entry, looked up): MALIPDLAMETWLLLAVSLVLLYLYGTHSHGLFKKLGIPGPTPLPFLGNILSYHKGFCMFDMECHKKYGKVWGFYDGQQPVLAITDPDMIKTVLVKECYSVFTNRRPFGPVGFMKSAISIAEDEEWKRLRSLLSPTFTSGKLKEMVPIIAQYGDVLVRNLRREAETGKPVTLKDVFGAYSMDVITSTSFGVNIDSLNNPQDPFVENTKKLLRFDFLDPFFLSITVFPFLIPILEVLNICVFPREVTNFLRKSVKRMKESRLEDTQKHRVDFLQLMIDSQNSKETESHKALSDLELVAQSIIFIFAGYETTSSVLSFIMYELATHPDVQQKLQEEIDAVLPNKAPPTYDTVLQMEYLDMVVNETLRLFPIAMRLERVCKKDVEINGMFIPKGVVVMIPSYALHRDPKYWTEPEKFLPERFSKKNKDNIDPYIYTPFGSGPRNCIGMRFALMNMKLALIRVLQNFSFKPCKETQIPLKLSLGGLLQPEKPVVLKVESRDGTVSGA
Chain of Cytochrome P450 2C9 (Homo sapiens) (P11712 whole entry, looked up): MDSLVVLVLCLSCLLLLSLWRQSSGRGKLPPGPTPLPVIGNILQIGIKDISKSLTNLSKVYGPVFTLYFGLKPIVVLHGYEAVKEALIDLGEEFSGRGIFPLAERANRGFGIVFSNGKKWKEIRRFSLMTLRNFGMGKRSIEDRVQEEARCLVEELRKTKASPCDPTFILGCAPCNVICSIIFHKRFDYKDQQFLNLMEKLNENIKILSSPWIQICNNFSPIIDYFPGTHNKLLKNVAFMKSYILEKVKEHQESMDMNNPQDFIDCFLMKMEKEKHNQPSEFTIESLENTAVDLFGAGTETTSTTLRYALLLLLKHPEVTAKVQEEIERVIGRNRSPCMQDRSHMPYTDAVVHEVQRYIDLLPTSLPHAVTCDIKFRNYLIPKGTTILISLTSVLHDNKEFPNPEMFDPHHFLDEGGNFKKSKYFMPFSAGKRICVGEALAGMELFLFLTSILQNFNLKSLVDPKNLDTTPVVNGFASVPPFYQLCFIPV
Chain of Voltage-gated inwardly rectifying potassium channel KCNH2 (Homo sapiens) (Q12809 whole entry, looked up): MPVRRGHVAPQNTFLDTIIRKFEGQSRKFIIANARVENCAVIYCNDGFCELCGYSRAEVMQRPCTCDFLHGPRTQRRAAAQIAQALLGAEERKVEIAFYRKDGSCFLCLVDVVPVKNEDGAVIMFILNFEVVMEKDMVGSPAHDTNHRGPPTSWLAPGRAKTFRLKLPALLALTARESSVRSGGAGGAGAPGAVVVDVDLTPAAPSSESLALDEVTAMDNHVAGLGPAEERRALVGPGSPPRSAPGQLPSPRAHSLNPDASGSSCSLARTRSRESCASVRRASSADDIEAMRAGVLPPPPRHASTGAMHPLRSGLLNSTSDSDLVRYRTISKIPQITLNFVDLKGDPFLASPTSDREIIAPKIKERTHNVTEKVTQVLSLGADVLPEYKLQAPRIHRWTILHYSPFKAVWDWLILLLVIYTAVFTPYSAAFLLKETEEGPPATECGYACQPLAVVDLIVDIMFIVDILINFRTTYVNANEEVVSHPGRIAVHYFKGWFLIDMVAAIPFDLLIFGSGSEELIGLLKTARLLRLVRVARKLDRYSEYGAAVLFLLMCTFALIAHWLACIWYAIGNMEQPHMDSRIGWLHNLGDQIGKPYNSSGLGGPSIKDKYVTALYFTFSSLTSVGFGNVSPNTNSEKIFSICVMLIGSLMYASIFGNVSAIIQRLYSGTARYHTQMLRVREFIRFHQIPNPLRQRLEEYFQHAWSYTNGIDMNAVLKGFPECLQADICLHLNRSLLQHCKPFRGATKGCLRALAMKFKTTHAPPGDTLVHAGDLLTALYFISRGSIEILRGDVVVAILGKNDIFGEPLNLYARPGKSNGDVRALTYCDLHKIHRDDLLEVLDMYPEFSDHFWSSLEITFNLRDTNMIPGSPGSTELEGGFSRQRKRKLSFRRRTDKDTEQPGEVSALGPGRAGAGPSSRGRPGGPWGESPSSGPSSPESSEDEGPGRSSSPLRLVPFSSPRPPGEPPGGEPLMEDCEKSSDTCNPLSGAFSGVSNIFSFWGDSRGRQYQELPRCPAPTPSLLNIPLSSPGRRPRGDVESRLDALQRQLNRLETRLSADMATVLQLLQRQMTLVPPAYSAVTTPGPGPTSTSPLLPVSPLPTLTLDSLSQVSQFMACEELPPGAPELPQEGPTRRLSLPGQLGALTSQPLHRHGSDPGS
Chain of Cytochrome P450 2C19 (Homo sapiens) (P33261 whole entry, looked up): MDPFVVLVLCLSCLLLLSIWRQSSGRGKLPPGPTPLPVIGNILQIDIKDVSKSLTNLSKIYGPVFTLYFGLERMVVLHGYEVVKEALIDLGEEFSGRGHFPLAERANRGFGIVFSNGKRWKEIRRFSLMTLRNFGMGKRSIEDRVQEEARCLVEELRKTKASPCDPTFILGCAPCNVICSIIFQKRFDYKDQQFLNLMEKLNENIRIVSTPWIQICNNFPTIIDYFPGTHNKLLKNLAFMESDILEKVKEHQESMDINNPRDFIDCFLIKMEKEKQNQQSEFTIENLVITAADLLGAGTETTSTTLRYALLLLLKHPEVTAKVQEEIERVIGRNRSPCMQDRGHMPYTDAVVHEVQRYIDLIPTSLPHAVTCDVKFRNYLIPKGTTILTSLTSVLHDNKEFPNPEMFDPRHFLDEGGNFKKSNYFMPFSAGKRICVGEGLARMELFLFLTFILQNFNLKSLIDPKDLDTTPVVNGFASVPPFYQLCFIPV
Chain of Nuclear receptor subfamily 1 group I member 2 (Rattus norvegicus) (Q9R1A7 whole entry, looked up): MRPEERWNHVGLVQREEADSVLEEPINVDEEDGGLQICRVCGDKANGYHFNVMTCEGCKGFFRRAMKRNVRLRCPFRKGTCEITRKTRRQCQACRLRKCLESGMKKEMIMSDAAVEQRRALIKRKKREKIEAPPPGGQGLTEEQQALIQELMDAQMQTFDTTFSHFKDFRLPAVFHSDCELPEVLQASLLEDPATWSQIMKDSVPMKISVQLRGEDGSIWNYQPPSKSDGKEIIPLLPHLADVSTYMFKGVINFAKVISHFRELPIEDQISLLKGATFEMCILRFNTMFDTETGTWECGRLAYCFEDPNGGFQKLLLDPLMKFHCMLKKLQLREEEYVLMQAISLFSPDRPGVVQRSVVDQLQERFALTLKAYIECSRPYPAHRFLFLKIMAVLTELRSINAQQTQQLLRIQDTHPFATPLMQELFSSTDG

For `CCN(CC)CC(=O)OCC(=O)[C@@]1(O)CC[C@H]2[C@@H]3CCC4=CC(=O)CC[C@]4(C)[C@H]3[C@@H](O)C[C@@]21C`, the Potency result in assay [1], in assay [2], in assay [3], in assay [4], in assay [5] and in [6] was “inactive” in each case. In addition, the Potency entry in assay [7], in [8], in [9] and in assay [10] was “inactive” in each case.

Turning to `CC(=O)c1cccnc1`, the Potency entry in assay [1], in assay [2], in [3], in [4], in [11] and in assay [7] was “inactive” in each case. Besides, the Potency result in assay [8], in assay [9] and in assay [12] was “inactive” throughout.

For the compound `Cc1c(N=C=O)cccc1N=C=O`, the Potency result in assay [1], in [2], in assay [3], in assay [4], in [11] and in assay [6] was “inactive” throughout. Besides, the Potency entry in assay [10] was “inactive”. Further, the Potency in assay [7] was 72.4 µM (active).

Turning to `Cc1nc(C)c(C)nc1C`, the Potency entry in [1], in assay [2], in [3], in assay [4], in assay [11] and in assay [6] was “inactive” throughout. For the same compound, the Potency result in assay [7], in [8], in assay [10] and in assay [12] was “inactive” each time. Also, the Potency in [9] was 35.6 µM (active).

On to `Nc1ncnc2c1ncn2[C@@H]1O[C@H](CO)[C@@H](O)[C@H]1O`, for which the Potency entry in assay [1], in [2], in [3], in assay [4], in [5] and in assay [10] was “inactive” throughout.

On to `CCCCCCCCNC`, for which the Potency result in assay [1], in assay [2], in [3], in assay [4], in assay [11] and in [9] was “inactive” each time. Also, the Potency entry in assay [10] and in assay [12] was “inactive” throughout. For the same compound, the Potency in assay [7] was 22.4 µM (active).

Turning to `Cc1cc(C)c(C)c(O)c1`, the Potency result in [1], in assay [2], in assay [3], in [4], in [11] and in assay [7] was “inactive” each time. The Potency entry in [8] and in [10] was “inactive” each time. Besides, the Potency in [9] is 31.7 µM (active).

On to `C=C[Si](OCC)(OCC)OCC`, for which the Potency result in [1], in assay [2], in [3], in assay [4], in assay [5] and in assay [10] was “inactive” each time.

For the compound `CC(C)(C)c1cc(C=O)cc(C(C)(C)C)c1O`, the Potency result in [1], in assay [2], in assay [3], in assay [4], in [11] and in [6] was “inactive” in each case. Moreover, the Potency result in [9] was “inactive”.

With `Nc1ccccc1Nc1ccccc1`, the Potency in assay [1] is 30.7 µM (active); in assay [3], 27.4 µM (active); in assay [11], 19.4 µM (active); in assay [12] it was 31.8 µM (active). The Potency entry in assay [2], in [4] and in [10] was “inactive” throughout.

In the case of `CCCCCCCCCCCCSCCOCCO`, the Potency entry in assay [1], in [2], in [3], in assay [4], in [5] and in assay [14] was “inactive” in each case. Further, the Potency result in [6], in [10] and in assay [12] was “inactive” in each case. The max activation in [13] is -0.35%. Also, the Potency in assay [8] was 24.5 µM (active).

Regarding `C=CC(=O)OCCCCCCCCCC`, the Potency result in assay [1], in [2], in [3], in assay [4], in assay [11] and in [6] was “inactive” throughout. In addition, the Potency entry in assay [7], in assay [8], in [9] and in assay [12] was “inactive” each time.
